Source: PubChem BioAssay AID1159580 (chemical genetic matrix, 2015)
Among all 5,500 compounds or so, about 2,000 (36%) were called active. Another 18% or so got no clear call; they are omitted. No stated cut-off is given here; in the data, active means normalized growth mostly below about 0.91 (no sharp cut-off); inconclusive means no clear call, values can overlap the other calls; inactive means mostly above about 0.92. The list shows a part of the results.

Test: chemical genetic growth profiling, strain panel (AID 1159580);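 further: tested at 20 µM; growth read once vehicle control cultures reached saturation at 30 °C; 1 = growth at the plate median or of vehicle wells; lower values mean less growth of the strain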
Settings: S. cerevisiae deletion strains, growth OD

Measured: normalized growth

CCN(CC)CCNC(=O)c1ccc(NC(C)=O)cc1
inactive: locus YAL040C, strain CLN3, active compounds read low 0.985 | locus YDR150W, strain NUM1, active compounds read low 0.975 | locus YER002W, strain NOP16, active compounds read low 0.969 | locus YGR078C, strain PAC10, active compounds read low 0.985 | locus YGR229C, strain SMI1, active compounds read low 1.01 | locus YHR030C, strain SLT2, active compounds read low 0.999 | locus YHR079C, strain IRE1, active compounds read low 1.03 | locus YJL095W, strain BCK1, active compounds read low 1.02 | locus YJR066W, strain TOR1, active compounds read low 0.971 | locus YLR113W, strain HOG1, active compounds read low 1.03 | locus YMR307W, strain GAS1, active compounds read low 1.01 | locus YNL175C, strain NOP13, active compounds read low 0.983 | locus YNL183C, strain NPR1, active compounds read low 0.959 | locus YNL197C, strain WHI3, active compounds read low 0.984 | locus YNL224C, strain SQS1, active compounds read low 1.01 | locus YOR083W, strain WHI5 (second series), active compounds read low 0.979 | locus YOR231W, strain MKK1, active compounds read low 1.04 | locus YPL256C, strain CLN2, active compounds read low 1.08
